Details in all cases: mRNA level, 48 h; actives raise or lower the signal
Read-out in test [1]: Glutamate-cysteine ligase catalytic (GCLC), GCLC (gene 2729)
Put plainly: LTEA_HepaRG_GCLC: Life Technologies and Expression Analysis (LTEA) Assay for Glutamate-cysteine ligase catalytic (GCLC) using HepaRG (AID 2283498). The method in brief: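 HepaRG, 48 h exposure, 8-pt half-log series from 100 uM, 0.5% DMSO vehicle; TaqMan qRT-PCR for GCLC mRNA, housekeeping-normalized; bidirectional curve fit vs DMSO baseline.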

Read-out in test [2]: growth arrest and DNA damage 45 (GADD45G), GADD45G (gene 10912)
Put plainly: LTEA_HepaRG_GADD45G: Life Technologies and Expression Analysis (LTEA) Assay for growth arrest and DNA damage 45 (GADD45G) using HepaRG (AID 2283499). The method in brief: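 Differentiated human HepaRG cells, 48 h post-plating, exposed 48 h in serum-free induction medium to 8 half-log concentrations (top 100 uM, 0.5% DMSO) in duplicate. GADD45G mRNA measured by Fluidigm TaqMan qRT-PCR, normalized to ACTB, GAPDH, POLR2A; bidirectional fit versus DMSO.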

Read-out in test [3]: Glutamate-cysteine ligase regulatory (GCLM), GCLM (gene 2730)
In words: LTEA_HepaRG_GCLM: Life Technologies and Expression Analysis (LTEA) Assay for Glutamate-cysteine ligase regulatory (GCLM) using HepaRG (AID 2283500). Summed up: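 Endpoint is GCLM transcript level by qRT-PCR, normalized to three housekeeping genes, after 48 h chemical exposure of human HepaRG cells (0.5% DMSO vehicle, top 100 uM, half-log dilutions). Fitting was bidirectional relative to DMSO.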

Read-out in test [4]: Glutathione S-transferase M3 (GSTM3), GSTM3 (gene 2947)
In words: LTEA_HepaRG_GSTM3: Life Technologies and Expression Analysis (LTEA) Assay for Glutathione S-transferase M3 (GSTM3) using HepaRG (AID 2283501). Summed up: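 Differentiated human HepaRG cells were exposed in duplicate for 48 h in serum-free induction medium, 8 points from 100 uM top in half-log steps, 0.5% DMSO. GSTM3 mRNA was measured by TaqMan qRT-PCR, normalized to ACTB, GAPDH and POLR2A; bidirectional fit versus DMSO.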

Read-out in test [5]: Heat shock 70 kDa protein 1 (HSPA1A), gene 3303
In words: LTEA_HepaRG_HSPA1A: Life Technologies and Expression Analysis (LTEA) Assay for Heat shock 70 kDa protein 1 (HSPA1A) using HepaRG (AID 2283502). The method in brief:
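Cells were plated and cultured for 48 h, then switched to serum-free induction medium. Chemicals were added at eight half-log concentrations up to 100 uM for 48 h. RNA was then isolated and HSPA1A measured by qRT-PCR with bidirectional curve fitting against DMSO.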

Read-out in test [6]: Hypoxia-inducible factor 1-alpha (Homo sapiens) (UniProt Q16665)
Put plainly: LTEA_HepaRG_HIF1A: Life Technologies and Expression Analysis (LTEA) Assay for Hypoxia-inducible factor 1 (HIF1A) Trancription factor using HepaRG (AID 2283503). The method in brief: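 HIF1A transcript level read by qRT-PCR (ACTB, GAPDH, POLR2A normalization) after 48 h chemical exposure of HepaRG cultures. Eight half-log concentrations, top 100 uM, 0.5% DMSO vehicle, duplicates; bidirectional curve fit against DMSO baseline.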

Read-out in test [7]: 3-Hydroxy-3-Methylglutaryl-CoA Synthase 2 (HMGCS2), HMGCS2 (gene 3158)
In words: LTEA_HepaRG_HMGCS2: Life Technologies and Expression Analysis (LTEA) Assay for 3-Hydroxy-3-Methylglutaryl-CoA Synthase 2 (HMGCS2) using HepaRG (AID 2283504). Summed up:
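Human HepaRG cells in serum-free induction medium were exposed in duplicate for 48 h to 8-point half-log series from 100 uM top in 0.5% DMSO. HMGCS2 mRNA measured by TaqMan qRT-PCR, normalised to ACTB, GAPDH, POLR2A; bidirectional fit versus DMSO.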

Read-out in a further test: HGF (gene 3082)
In words: LTEA_HepaRG_HGF: Life Technologies and Expression Analysis (LTEA) Assay for Hepatocyte Growth Facto (HGF) using HepaRG (AID 2283505). The method in brief: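 Differentiated HepaRG cells in serum-free induction medium exposed 48 h in duplicate, 8 half-log concentrations from 100 uM in 0.5% DMSO. HGF mRNA by qRT-PCR, normalised to ACTB, GAPDH, POLR2A; bidirectional fitting.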

Read-out in test [8]: Insulin Like Growth Factor 1 (IGF1), IGF1 (gene 3479)
In words: LTEA_HepaRG_IGF1: Life Technologies and Expression Analysis (LTEA) Assay for Insulin Like Growth Factor 1 (IGF1) using HepaRG (AID 2283506). Summed up:
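Cells are thawed, plated and cultured 48 h, then exposed in duplicate to chemical (highest 100 uM, half-log steps, 0.5% DMSO) for another 48 h. Total RNA is analysed by Fluidigm qRT-PCR for IGF1 expression relative to vehicle.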

Read-out in test [9]: Intercellular Adhesion Molecule 1 (ICAM1), ICAM1 (gene 3383)
Put plainly: LTEA_HepaRG_ICAM1: Life Technologies and Expression Analysis (LTEA) Assay for Intercellular Adhesion Molecule 1 (ICAM1) using HepaRG (AID 2283507). The method in brief:
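Differentiated human HepaRG cells in serum-free induction medium exposed 48 h in duplicate to 8 half-log concentrations (top 100 uM, 0.5% DMSO). ICAM1 mRNA quantified by TaqMan qRT-PCR, normalized to ACTB, GAPDH and POLR2A; bidirectional fitting versus DMSO.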

Read-out in test [10]: Interleukin 6 (IL6), IL6 (gene 3569)
In words: LTEA_HepaRG_IL6: Life Technologies and Expression Analysis (LTEA) Assay for Interleukin 6 (IL6) using HepaRG (AID 2283509). Summed up: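 qRT-PCR read-out of IL6 transcript, normalized to three housekeeping genes, after 48 h chemical exposure of HepaRG cells; 8-point half-log series, top 100 uM, 0.5% DMSO vehicle. Bidirectional curve fitting against DMSO baseline.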

Read-out in test [11]: Interleukin 6 Receptor (IL6R), IL6R (gene 3570)
Put plainly: LTEA_HepaRG_IL6R: Life Technologies and Expression Analysis (LTEA) Assay for Interleukin 6 Receptor (IL6R) using HepaRG (AID 2283510).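 For AC50: TaqMan qRT-PCR signal normalized to ACTB GAPDH and POLR2A housekeeping genes.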 Summed up:
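Cells were thawed, plated and cultured 48 h, then medium was changed to serum-free induction medium. Chemicals were added in duplicate (100 uM top, half-log steps, 0.5% DMSO) for 48 h. Lysates were analyzed by qRT-PCR for IL6R expression.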

Read-out in test [12]: Potassium channel subfamily K member 1 (KCNK1), KCNK1 (gene 3775)
In words: LTEA_HepaRG_KCNK1: Life Technologies and Expression Analysis (LTEA) Assay for Potassium channel subfamily K member 1 (KCNK1) using HepaRG (AID 2283511). The method in brief:
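HepaRG, 48 h exposure, 8-pt half-log series top 100 uM, 0.5% DMSO vehicle, duplicates. Readout: KCNK1 transcript by qRT-PCR (Fluidigm array), housekeeping-normalized; bidirectional curve fit relative to DMSO baseline.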

Read-out in test [13]: Keratin 19 (KRT19), KRT19 (gene 3880)
Put plainly: LTEA_HepaRG_KRT19: Life Technologies and Expression Analysis (LTEA) Assay for Keratin 19 (KRT19) using HepaRG (AID 2283512). Summed up: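 Differentiated HepaRG cells in serum-free induction medium, exposed 48 h in duplicate to 8 half-log concentrations up to 100 uM in 0.5% DMSO. KRT19 mRNA by qRT-PCR, normalized to ACTB, GAPDH, POLR2A; bidirectional fit vs DMSO.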

Read-out in test [14]: JUN Transcription Factor, JUN (gene 3725)
Put plainly: LTEA_HepaRG_JUN: Life Technologies and Expression Analysis (LTEA) Assay for JUN Transcription Factor using HepaRG (AID 2283513). Summed up: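 Read-out is JUN transcript level by TaqMan qRT-PCR, normalized to ACTB, GAPDH and POLR2A, after 48 h chemical treatment of HepaRG cells. Concentration-response spanned eight half-log points up to 100 uM in 0.5% DMSO.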

Read-out in test [15]: Lipase C (LIPC), LIPC (gene 3990)
In words: LTEA_HepaRG_LIPC: Life Technologies and Expression Analysis (LTEA) Assay for Lipase C (LIPC) using HepaRG (AID 2283514). Summed up:
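HepaRG, 48 h exposure, 8-pt half-log series from 100 uM in 0.5% DMSO, duplicates. Readout: LIPC mRNA by Fluidigm qRT-PCR, housekeeping-normalized (ACTB/GAPDH/POLR2A). Gain or loss fitted bidirectionally against DMSO baseline.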

Read-out in test [16]: Lipoprotein lipase (LPL), LPL (gene 4023)
Put plainly: LTEA_HepaRG_LPL: Life Technologies and Expression Analysis (LTEA) Assay for Lipoprotein lipase (LPL) using HepaRG (AID 2283515). The method in brief:
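HepaRG, 48 h exposure, 8-pt half-log dilutions from 100 uM, 0.5% DMSO vehicle, duplicates; qRT-PCR (Fluidigm array) of LPL mRNA vs housekeeping genes; bidirectional curve fit relative to DMSO baseline.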

Read-out in test [17]: MicroRNA 122 (MIR122), gene 406906
In words: LTEA_HepaRG_MIR122: Life Technologies and Expression Analysis (LTEA) Assay for MicroRNA 122 (MIR122) using HepaRG (AID 2283516). Note: the transcript read is the microRNA miR-122. The method in brief: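 Human liver HepaRG cultures receive test chemicals for 48 h at eight half-log concentrations from 100 uM. Expression is quantified by qRT-PCR with ACTB/GAPDH/POLR2A normalization and fitted bidirectionally against 0.5% DMSO.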

Read-out in test [18]: matrix metalloproteinase-10 (MMP10), MMP10 (gene 4319)
Put plainly: LTEA_HepaRG_MMP10: Life Technologies and Expression Analysis (LTEA) Assay for matrix metalloproteinase-10 (MMP10) using HepaRG (AID 2283517). Summed up:
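Transcript levels come from Fluidigm qRT-PCR normalized to three housekeeping genes, with curves fitted bidirectionally against 0.5% DMSO. Human HepaRG cells were dosed for 48 hours at concentrations up to 100 uM.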

Read-out in test [19]: Insulin-like growth factor-binding protein 1 (IGFBP1), IGFBP1 (gene 3484)
In words: LTEA_HepaRG_IGFBP1: Life Technologies and Expression Analysis (LTEA) Assay for Insulin-like growth factor-binding protein 1 (IGFBP1) using HepaRG (AID 2283508). Summed up: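 HepaRG cells, plated 48 h then switched to serum-free induction medium, exposed in duplicate for 48 h to 8-point half-log series from 100 uM in 0.5% DMSO. mRNA measured by qRT-PCR, normalized to ACTB/GAPDH/POLR2A; bidirectional fit versus DMSO.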

Calls of active or inactive are those of the source. Rule for the calls: active = hit-call score of the fitted dose curve at least 0.9, where 1 is the maximum; inactive = score below 0.9.

Sequence of Hypoxia-inducible factor 1-alpha (Homo sapiens) (Q16665 whole entry, looked up): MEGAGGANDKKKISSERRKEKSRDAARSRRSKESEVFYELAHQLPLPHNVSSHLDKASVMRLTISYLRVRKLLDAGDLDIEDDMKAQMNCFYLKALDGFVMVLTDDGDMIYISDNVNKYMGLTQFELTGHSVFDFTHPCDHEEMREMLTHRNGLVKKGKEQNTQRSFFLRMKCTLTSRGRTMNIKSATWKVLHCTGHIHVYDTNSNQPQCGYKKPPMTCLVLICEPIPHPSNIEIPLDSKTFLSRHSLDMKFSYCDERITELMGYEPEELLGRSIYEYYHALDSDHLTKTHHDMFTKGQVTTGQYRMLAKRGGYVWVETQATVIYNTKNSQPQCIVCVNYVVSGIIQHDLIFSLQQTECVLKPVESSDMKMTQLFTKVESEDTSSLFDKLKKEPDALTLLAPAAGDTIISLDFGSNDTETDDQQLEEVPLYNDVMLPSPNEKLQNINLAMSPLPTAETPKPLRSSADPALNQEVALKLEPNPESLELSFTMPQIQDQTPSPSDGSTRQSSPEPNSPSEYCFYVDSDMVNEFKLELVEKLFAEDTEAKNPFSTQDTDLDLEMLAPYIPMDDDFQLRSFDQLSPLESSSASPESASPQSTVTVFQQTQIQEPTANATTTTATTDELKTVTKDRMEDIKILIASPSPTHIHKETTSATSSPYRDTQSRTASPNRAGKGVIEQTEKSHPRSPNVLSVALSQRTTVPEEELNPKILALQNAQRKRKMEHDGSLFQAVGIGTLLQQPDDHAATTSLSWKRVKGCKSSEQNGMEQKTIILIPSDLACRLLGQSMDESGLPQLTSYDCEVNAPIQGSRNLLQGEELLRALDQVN

Consider `CCCCCCC(CCCCCCCCCCC(=O)OCC(COC(C)=O)OC(C)=O)OC(C)=O` (configuration not stated), for which the molecule was called inactive in test [1], in test [2], in [3], in test [4], in [5] and in [6]. Also, the call (in test [7]; in the test with HGF (gene 3082); in test [8]; in test [9]; in test [10]; in [11]) was inactive. For the same molecule, the result in test [12], in test [13], in [14], in test [15], in test [16] and in test [17] was inactive. The outcome in test [18] was inactive.

Turning to `COc1ccc(C(=O)Nc2nc3ccccc3c(NCc3ccccc3)c2C#N)cc1`, the molecule was called inactive (in test [1]; in [4]; in test [5]; in [6]; in test [7]; with HGF (gene 3082)). In addition, the molecule was classed as inactive in test [10], in test [12] and in test [14]. The AC50 in test [2] is 14.3 µM (active); in [3], 10.9 µM (active); in [8], 13.4 µM (active); in [19], 17.9 µM (active); in test [11], 4.44 µM (active); in test [13], 12.9 µM (active). The AC50 in [15] is 15.7 µM (active); in [16] it was 4.35 µM (active); in test [17], 14.7 µM (active).

Turning to `CCCCC(CC)CO` (configuration not stated), the result in test [1], in test [2], in test [3], in test [4], in [5] and in [6] was inactive. The result (in test [7]; with HGF (gene 3082); in test [8]; in test [9]; in test [19]; in [10]) was inactive. Also, the molecule was classed as inactive in [11], in test [12], in test [13], in [14], in test [15] and in [16]. The outcome in [17] and in test [18] was inactive.
